Reference: the supplement of paper PMC10515830
Where a name gives a salt, the structure may show the parent alone.

Columns and labels:
Conditions in all cases: 10 µM; exposure time 6 h
[1] = test system: Danio rerio larvae (5 dpf); experiment: difference in excitability vs DMSO (percentage points); higher = more excitable than DMSO
Procedure, shortened: (§1)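 Wild-type zebrafish larvae at 5 dpf were kept in 96-well plates and exposed for 6 h to 100 µL egg water holding library compound at a final concentration of 10 µM. From 3 h into exposure, the plates were held at 28.5 ℃ and photographed every 6 s through a 3-h programme of moving lines and 100 ms, 400Hz tones. Each behaviour was scored by Z-LaP Tracker, a DeepLabCut model, and averaged over 48 larvae per compound. Every value gives the compound mean minus the vehicle control mean, in percentage points.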

[2] = test system: Danio rerio larvae (5 dpf); experiment: difference in startle response vs DMSO (percentage points); higher = stronger startle than DMSO
Procedure, shortened: as §1

[3] = test system: Danio rerio larvae (5 dpf); experiment: difference in activity during first hour vs DMSO (percentage points); higher = more activity than DMSO
Procedure, shortened: as §1

[4] = test system: Danio rerio larvae (5 dpf); experiment: difference in habituation to acoustic stimuli vs DMSO (percentage points); higher = more habituation than DMSO
Procedure, shortened: as §1

[5] = test system: Danio rerio larvae (5 dpf); experiment: difference in combined optomotor response to red, green and blue moving lines vs DMSO (percentage points); higher = stronger optomotor response than DMSO
Procedure, shortened: as §1

SMILES | difference in excitability [1] | difference in startle response [2] | difference in activity during first hour [3] | difference in habituation to acoustic stimuli [4] | difference [5]
C[C@@H]1NC(=O)[C@@H](N)CNC(=O)[C@H](C2CCNC(=N)N2)NC(=O)/C(=C/NC(N)=O)NC(=O)[C@H](CNC(=O)CC(N)CCCN)NC1=O.N=C1NCC[C@H]([C@@H]2NC(=O)/C(=C/NC(N)=O)NC(=O)[C@H](CNC(=O)C[C@@H](N)CCCN)NC(=O)[C@H](CO)NC(=O)[C@@H](N)CNC2=O)N1 [Capreomycin (sulfate)] | 19.5 | 3.05 | -0.814 | 2.2 | 3.54
CCN(CC)CCNC(=O)c1c(C)[nH]c(/C=C2\C(=O)Nc3ccc(F)cc32)c1C [Sunitinib (malate)] | 17.6 | -2.13 | -4 | 0.523 | -0.123
OCCN(CCO)c1nc(N2CCCCC2)c2nc(N(CCO)CCO)nc(N3CCCCC3)c2n1 [Dipyridamole] | 1.25 | 3.31 | 10.2 | -3.82 | 6.89
C#Cc1cccc(Nc2ncnc3cc(OCCOC)c(OCCOC)cc23)c1 [Erlotinib] | 4.3 | -6.74 | -6.91 | -0.321 | -4.8
COc1cc2nc(N3CCN(C(=O)C4CCCO4)CC3)nc(N)c2cc1OC (stereo not given) [Terazosin (hydrochloride)] | 18.5 | 10.8 | -10.2 | 1.1 | 13.9
C#C[C@]1(O)CC[C@H]2[C@@H]3CCC4=CC(=O)CC[C@@H]4[C@H]3CC[C@@]21C [Norethindrone] | 4.84 | -3.95 | -0.842 | 2.6 | 11.2
CO/N=C1\CN(c2nc3c(cc2F)c(=O)c(C(=O)O)cn3C2CC2)CC1CN (stereo not given) [Gemifloxacin (mesylate)] | 7.63 | 9.12 | 11 | -1.77 | 2.04
CO[C@@]1(NC(=O)C2SC(=C(C(N)=O)C(=O)O)S2)C(=O)N2C(C(=O)O)=C(CSc3nnnn3C)CS[C@@H]21 (stereo not given in full) [Cefotetan (sodium salt)] | -4.63 | 4.7 | 10.3 | 7.15 | -1.08
Cc1nnc(SCC2=C(C(=O)O)N3C(=O)[C@@H](NC(=O)Cn4cnnn4)[C@H]3SC2)s1 [Cefazolin (sodium salt)] | 9.87 | -2.79 | 7.43 | -0.463 | 5.77
Cc1c(-c2ccc(O)cc2)n(Cc2ccc(OCCN3CCCCCC3)cc2)c2ccc(O)cc12 [Bazedoxifene (acetate)] | 9.87 | 1.08 | -9.97 | -5.25 | -3.93
O=P(O)(O)C(O)(Cn1ccnc1)P(=O)(O)O [Zoledronic Acid (hydrate)] | -0.91 | -0.172 | 2.53 | 0.128 | 6.76
Cc1c(O)c(=O)ccn1C [Deferiprone] | 4.23 | -1.15 | 8.16 | -1.01 | 10.8
CC(C)OC(=O)[C@H](C)N[P@](=O)(OC[C@H]1O[C@@H](n2ccc(=O)[nH]c2=O)[C@](C)(F)[C@@H]1O)Oc1ccccc1 | -3.58 | -4.12 | 10 | 1.16 | 6.56
CCC[C@H](N[C@@H](C)C(=O)N1[C@H](C(=O)O)C[C@@H]2CCCC[C@@H]21)C(=O)OCC [Perindopril] | 1.68 | 3.45 | 15 | -4.9 | 1.2
CC1(C)S[C@@H]2[C@H](NC(=O)COc3ccccc3)C(=O)N2[C@H]1C(=O)O [Penicillin V (potassium salt)] | -4.2 | 2.03 | 11 | 4.18 | -1.93
CC[C@@H](CO)NCCN[C@@H](CC)CO [Ethambutol (hydrochloride)] | 2.65 | 1.19 | 7 | 4.16 | -3.67
CN(C)C(=O)C(CCN1CCC(O)(c2ccc(Cl)cc2)CC1)(c1ccccc1)c1ccccc1 [Loperamide (hydrochloride)] | 20.6 | 4.43 | 29.3 | -9.2 | -2.52
CN(C)C(=N)NC(=N)N [Metformin (hydrochloride)] | -3.21 | 1.77 | -3.05 | -5.21 | -1.97
C=CC[C@@H]1/C=C(\C)C[C@H](C)C[C@H](OC)[C@H]2O[C@@](O)(C(=O)C(=O)N3CCCC[C@H]3C(=O)O[C@H](/C(C)=C/[C@@H]3CC[C@@H](O)[C@H](OC)C3)[C@H](C)[C@@H](O)CC1=O)[C@H](C)C[C@@H]2OC | 27 | -6.28 | 5.28 | -10.2 | -13.7
O=c1[nH]c(=O)n([C@H]2C[C@H](O)[C@@H](CO)O2)cc1I [Idoxuridine] | 6.91 | 0.604 | -3.04 | 5.55 | 2.86
Cc1ccc([C@@H]2O[C@H](CO)[C@@H](O)[C@H](O)[C@H]2O)cc1Cc1ccc(-c2ccc(F)cc2)s1 [Canagliflozin] | 1.05 | -3.92 | 3.63 | 3.27 | 5.53
CC(=O)N1CCN(c2ccc(OCC3COC(Cn4ccnc4)(c4ccc(Cl)cc4Cl)O3)cc2)CC1 (stereo not given) [Ketoconazole] | 8 | 3.5 | -5.85 | -0.327 | 5.96
FCOC(C(F)(F)F)C(F)(F)F [Sevoflurane] | -1.7 | 2.93 | 0.0224 | 4.17 | -3.43
Cc1nnc(C(C)C)n1C1C[C@H]2CC[C@@H](C1)N2CC[C@H](NC(=O)C1CCC(F)(F)CC1)c1ccccc1 (stereo in doubt) [Maraviroc] | 11.9 | -3.97 | 5.94 | -1.89 | 4.5
